Reference: PubChem BioAssay AID652067 (The Scripps Research Institute Molecular Screening Center, 2013)
The whole screen tested about 370,000 compounds, of which about 5,400 (1.5%) were called active. This is one part of a sample in which actives are shown more often than they occur.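 The calls were made as follows: active = activation above the mean of all tested compounds plus 3 SD (cut at about 5.5% in these data); inactive = the rest.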

System: DAF-12 nuclear receptor (Haemonchus contortus)
Experiment: H. contortus DAF-12 nuclear receptor activators, primary screen, cell-based, luminescence, HEK293, lit1-tk-luc reporter (AID 652067);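 also: 100% = response to 3 µM Δ7-dafachronic acid high control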
Details: HEK293 hcDAF-12 lit1-tk-luc reporter, at 6.8 µM, active compounds read high, 0% DMSO, 100% Δ7-dafachronic acid

activation, active:
N[C@@H](Cc1ccccc1)C(=O)N1CCC(C(=O)NCC(=O)Nc2ccc(F)cc2)CC1 8.85%
Cc1ccc(-c2csc(-c3c[nH]c4ccccc34)n2)cc1 6.08%
COc1ccc(-c2cn3ccc(C)cc3n2)cc1 7.15%
Cc1ccccc1C(=O)N[C@H](C(=O)N1CCC[C@H]1C(=O)NCc1ccccc1)C(C)C 6.82%
Cc1ccc(NC(=O)c2csc3c2CCCC3)cc1 11.3%
CNc1nc(Nc2ccc(C)c(Cl)c2)nc(N)c1[N+](=O)[O-] 10.8%
O=C(Nc1cccc(F)c1)c1cc(-c2ccco2)nc2ccccc12 5.67%
Nc1ccc2nn(-c3ccc(Cl)cc3)nc2c1 12.2%
CN(CC(=O)Nc1ccc(Cl)cc1)C(=O)CNC(=O)c1ccc2ccccc2c1 6.25%
CC(C)c1ccc(C=NNc2ccc([N+](=O)[O-])cn2)cc1 9.24%
Clc1cccc(-c2nc3nc4ccccc4nc3n2Cc2ccco2)c1 7.47%
Cc1ccc(S(=O)(=O)Nc2nc3ccccc3nc2N2CCc3ccccc3C2)cc1 6.92%
COc1ccccc1C(=O)NCc1nnc(SC(C)C(=O)Nc2nccs2)n1C (stereo unspecified) 6.99%
COc1ccc(C(=O)NCCSc2ccccc2C)cc1 5.88%
CCOC(=O)c1ccccc1C(=O)N1CCOCCOCCOCC1 6.11%
O=C(NNC(=O)c1ccccc1O)c1ccccc1O 5.92%
O=[N+]([O-])c1cc(Br)c(O)c(/C=N/Nc2nc3ccccc3s2)c1 5.75%
Cc1cccc(N2Cc3ccccc3C2=NC(=O)c2ccc(Cl)nc2)c1 5.83%
Cn1c(=N)n(CC(O)c2ccccc2)c2ccccc21 (stereo unspecified) 6.33%

activation, inactive:
NC(N)=N/N=C/c1ccc(OCc2ccc(Cl)cc2Cl)cc1 -1.35%
O=S1(=O)c2ccc(Br)cc2OC[C@@H](Cc2ccccc2)N1Cc1cn(Cc2ccco2)nn1 -3.82%
CC(=O)NC(c1cccc(F)c1)c1nc(-c2cccc(F)c2)cs1 (stereo unspecified) -0.83%
COC(=O)[C@]12C[C@H](CC(=O)NCc3ccc(OC)c(OC)c3)C(=O)N(Cc3ccccc3)C1=C[C@H](C(C)C)O[C@@H]2C1CC1 -0.82%
Cc1cc(C)n(C(=O)CCNC(=O)c2ccccc2Cl)n1 -1.04%
COc1cccc(CNC(=O)C2CCCN(c3nc4ccccc4o3)C2)c1OC (stereo unspecified) -1.83%
COC(=O)Nc1ccc(S(=O)(=O)N(C)CC(F)(F)C(F)F)cc1 -2.07%
O=C(NCCCN1CCOCC1)c1cc(-c2ccccc2F)no1 -0.99%
c1csc(-c2nnc(SCc3nc4ccccc4[nH]3)o2)c1 0.87%
CCN(CC)C(=O)CC[C@H]1CC[C@]2(CCCN(Cc3ccc(Cl)cc3)C2)O1 -0.52%
CC(CCc1ccccc1)NCC(O)c1cccc([N+](=O)[O-])c1 (stereo unspecified) -0.61%
O=S1(=O)c2c(cccc2N2CC[C@H](O)C2)O[C@@H]2CCN1C2 -1.21%
Cc1c(Br)c([N+](=O)[O-])nn1CC(=O)N1CCN(Cc2ccccc2)CC1 -0.25%
Fc1ccc2nc(COCc3nc4ccc(F)cc4[nH]3)[nH]c2c1 -1.16%
CCC(=O)Nc1ccc2c(c1)C(=O)N(C)[C@H]1CC[C@H](CC(=O)NCCOC)O[C@@H]1CO2 -0.71%
Clc1ccc(-n2c(COc3ccccc3)nnc2SCc2nc3ccccc3[nH]2)cc1 -0.51%
COc1cccc(NC(=O)COC(=O)c2ccc3ccccc3n2)c1 4.16%
O=C(Nc1ccc(Br)cc1)OCCN1C(=O)CCC12CCC(c1ccccc1)CC2 (stereo unspecified) -1.25%
N/C(=N\OC(=O)Cc1ccc([N+](=O)[O-])cc1)c1ccccn1 1.92%
COCCN1CCn2c(nc3cc(NS(C)(=O)=O)ccc32)C1 0.72%
C[C@@H]1CN([C@@H](C)CO)C(=O)c2cccc(NC(=O)Nc3cccc4ccccc34)c2O[C@H]1CN(C)S(=O)(=O)c1ccccc1F -1.14%
O=C(CCCCCN1C(=O)C2C3C=CC(C3)C2C1=O)Nc1ccccn1 (stereo unspecified) 2.04%
Cc1ccc(C2=CCN(C)C(=O)N2c2ccc(Cl)cc2)cc1 -0.28%
COC(=O)C1=C(C)N(Cc2ccc(C(F)(F)F)cc2)C(=NCc2ccc(C(F)(F)F)cc2)NC1c1cccc(Cl)c1 (stereo unspecified) -0.62%
COc1ccc(NCc2nnc(SCc3ccccc3)n2-c2ccc(OC)cc2)cc1 -1.98%
Cc1ccccc1CN1CCCCC(NC(=O)Nc2ccccc2F)C1=O (stereo unspecified) -3.94%
O=S(=O)(c1cccs1)N1CCCc2nc(-c3ccc(Br)cc3)ccc21 -0.17%
CCSc1ccccc1C(=O)NCc1ccc(OC)cc1 -0.9%
CN1CCCCC(NC(=O)C(C)(C)C)C1=O (stereo unspecified) -1.55%
Cc1ccnc(NC(=O)CCCOc2ccccc2)c1 2.54%
O=C(COc1ccccc1Cl)Nc1ccc(C(=O)c2ccc(C(=O)O)cc2)cc1 -0.48%
O=C(NCc1ccco1)/C(=C/c1ccco1)NC(=O)c1ccccc1 -0.96%
COC(=O)[C@]12C[C@H](CC(=O)N3CCN(C(=O)C4CC4)CC3)C(=O)N(Cc3ccc4c(c3)OCO4)C1=C[C@H](C(C)(C)C)O[C@@H]2C -0.45%
O=C(COC(=O)c1ccco1)Nc1ccc(Cl)cn1 0.13%
COc1ccc2cc(C(=O)C3CCCN(C(=O)c4sc(C)nc4C)C3)ccc2c1 (stereo unspecified) -2.25%
Cc1ccc(N(C(=O)CNC(=O)c2ccco2)C(C(=O)NC2CCCC2)c2ccncc2)cc1 (stereo unspecified) 0.7%
Cc1c(C=O)c2ccccc2n1CCOc1ccccc1 -3.86%
COc1cccc(/C=C/C(=O)Nc2ccc3c(c2)OCCO3)c1 3.26%
Nc1nonc1C(=O)NCCc1ccccc1 -1.41%
COC(=O)[C@@]12CCCCC=C1N(CCc1ccc(Cl)cc1)C(=O)[C@H]2CC(=O)NCc1ccc(OC)c(OC)c1 -2.23%
CCCCN1CCN(C(=O)c2ccc3c(c2)NC(=O)C(C)(C)O3)CC1 0.06%
CCOC(=O)CNC(=O)CSc1ncccc1-c1nc2ccccc2[nH]1 1.6%
O=C(O)Cn1cnc2c(NCc3ccccc3)ncnc21 0.95%
COC(=O)C[C@@H]1CC[C@@H]2[C@H](COc3ccc(NC(=O)c4cccc(F)c4)cc3C(=O)N2C)O1 -2.02%
O=C(CSc1nnc(-c2c[nH]c3ccccc23)o1)c1ccccc1 -0.49%
O=C(CSc1nc2c(c(=O)[nH]1)CCCC2)N1CCCCC1 0.61%
O=C(N[C@H](C(=O)N1CCC[C@H]1C(=O)NCCc1ccccc1Cl)c1ccccc1)c1ccccc1 -0.38%
S=c1c2[nH]cnc2ncn1CCSc1ncnc2nc[nH]c12 -0.28%
O=S1(=O)c2ccc(Br)cc2OC[C@H](Cc2ccccc2)N1Cc1cn(Cc2ccccc2)nn1 -0.79%
CC(=O)NC(c1ccccc1)c1nc(-c2ccccc2C)cs1 (stereo unspecified) 3.96%
CCN(CC)c1nc(-c2ccccc2)cc(C(F)(F)F)c1C#N -1.43%
O=C1CCC2(CCC(c3ccc(Cl)cc3)CC2)N1CCO (stereo unspecified) 0.94%
COC(=O)c1cc(S(=O)(=O)N2CCN(C(=O)C3CCCO3)CC2)cn1C (stereo unspecified) 2.12%
COC(=O)Nc1nc2ccc(C(=O)C3CC3)cc2[nH]1 0.63%
COc1cc(OC)cc(-c2cc3ccc(F)cc3cn2)c1 3.13%
Oc1ccc(/C=C/c2c(F)cccc2F)c2cccnc12 -3.66%
COC(=O)[C@]12C[C@H](CC(=O)NCc3ccc(C)o3)C(=O)N(CCC3=CCCCC3)C1=C[C@H](C(C)(C)C)O[C@@H]2C 0.28%
O=C1[C@@H](c2ccccc2)[C@@H](c2ccccc2)N1c1ccccc1 -1.98%
COCc1[nH]nc2c1C(c1ccccc1)N(c1ccccc1)C2=O (stereo unspecified) -0.15%
Nc1nc(Nc2ccccc2F)nc(NC2CCCCC2)c1[N+](=O)[O-] -1.49%
Cc1ccc(S(=O)(=O)N(C)C)cc1NC(=O)C(C)OC(=O)c1ccc2ccccc2n1 (stereo unspecified) 0.62%
C[C@H](NC(=O)c1ccccc1)C(=O)OCC(=O)c1c[nH]c2ccccc12 4.62%
CC1CCCCC1NC(=O)Cn1c(=O)cnc2ccccc21 (stereo unspecified) 0.69%
Nc1ncnc2c1ncn2[C@@H]1O[C@H](C(=O)N[C@@H](CCc2ccccc2)C(=O)N2CCCN(Cc3cccs3)CC2)[C@@H](O)[C@H]1O -0.84%
Cc1ccccc1Nc1nc(N)nc(CSc2nnc3ccccn23)n1 0.54%
O=C(CNC(=O)c1ccc2ccccc2c1)Nc1ncccc1O 0.18%
O=C(NCCc1ccccc1)Oc1ccc(Cl)cc1 2.6%
CCOC(=O)[C@]12CCCC3=C1N(CCC3)C(=O)[C@@H](CC(=O)NCc1cccs1)C2 -2.04%
CCN(c1ccccc1)S(=O)(=O)c1cc(C(=O)NCc2ccccn2)ccc1C -0.36%
Cc1cccc(NC(=O)C[C@H]2CC[C@H]3[C@@H](COc4ccc(NC(=O)Nc5ccccc5)cc4C(=O)N3C)O2)c1 -0.28%
COC(=O)C1CN(CCc2ccccc2)CCS(=O)(=O)N1Cc1cccc(Cl)c1 (stereo unspecified) -1.52%
Oc1c(Cl)cc(Cl)cc1/C=N/c1ncn[nH]1 -0.22%
